Reference: PubChem BioAssay (Tox21)
Inconclusive results are not listed. A call without a number means that no potency is given here. Active and inactive are the calls of the source. The call rests on the fitted dose curve; in most records, active means well fitted inhibition curve with a large enough effect in the repeat runs; inconclusive means weak or mixed curves; inactive means flat fitted curve, though single readings scatter.

target: Luciferin 4-monooxygenase (Photinus pyralis) (UniProt P08659); experiment: qHTS assay to identify small molecule inhibitors of firefly luciferase (AID 1224835); further: nearly all actives have a fitted effect of over 25% in size; conditions: purified P. pyralis luciferase, luminescence inhibition; series mostly up to 52.9 µM
Text: U.S. Tox21 Program National Center for Advancing Translational Sciences [NCATS] NIH Chemical Genomics Center [NCGC] U.S. Environmental Protection Agency [EPA] National Institutes of Environmental Health Sciences [NIEHS] National Toxicology Program [NTP] U.S. Food and Drug Administration [FDA] Tox21 Assay Overview: Firefly (Photinus pyralis) luciferase is one of the most commonly used transcriptional reporters. Firefly luciferase reporter-gene assays are generally considered one of the most sensitive assay types (Wood, 1995; Wood, 1998). However, it was initially observed, in 1991, by Thompson et al., that compounds that resemble the substrates of firefly luciferase (FLuc) can act as competitive inhibitors of the enzyme, and that these compounds, upon interaction with luciferase in the cell, can actually stabilize the protein and increase its half-life. Previous profiling work by other groups to determine the prevalence of compounds that affect FLuc enzymatic activity (PubChem AID 411) identified that ~3% of the MLSMR library (then at ~72K) inhibited FLuc. […] Thus the Tox21 10K library is profiled for activity against FLuc using a biochemical assay of purified FLuc and KM concentrations of FLuc substrates (D-luciferin and ATP).
These assay plates were then treated with 23nL of compound or DMSO using a Kalypsys pin tool, which allows for delivery of a 6-point interplate titration of each compound to the assay plate (quantitative HTS.) 1 uL of firefly luciferase mix (containing 50 mM Tris acetate, pH 7.6, 0.04 uM P. pyralis luciferase, 0.01% Tween, 0.05% BSA and dH2O) was then delivered by FRD to each well. Luciferase activity was then measured using a ViewLux CCD imager.

Chain of Luciferin 4-monooxygenase (Photinus pyralis) (P08659 whole entry, looked up): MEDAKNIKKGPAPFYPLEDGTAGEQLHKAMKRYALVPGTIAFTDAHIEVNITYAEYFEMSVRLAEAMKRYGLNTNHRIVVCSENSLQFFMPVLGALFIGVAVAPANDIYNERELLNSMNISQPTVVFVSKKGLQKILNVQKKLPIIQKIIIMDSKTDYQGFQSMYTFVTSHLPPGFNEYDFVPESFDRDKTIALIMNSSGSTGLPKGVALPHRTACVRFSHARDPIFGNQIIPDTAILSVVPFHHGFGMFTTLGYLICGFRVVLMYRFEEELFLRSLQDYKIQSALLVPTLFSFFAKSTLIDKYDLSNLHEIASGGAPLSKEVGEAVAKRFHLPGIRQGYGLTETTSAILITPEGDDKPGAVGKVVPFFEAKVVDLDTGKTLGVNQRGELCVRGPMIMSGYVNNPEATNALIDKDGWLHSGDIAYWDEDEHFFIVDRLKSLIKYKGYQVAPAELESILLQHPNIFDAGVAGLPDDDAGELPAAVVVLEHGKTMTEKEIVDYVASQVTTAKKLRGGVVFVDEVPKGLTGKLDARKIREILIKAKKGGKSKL

Structure (SMILES)	Potency
C=CCc1ccccc1OCC(O)CNC(C)C (stereo not given)	inactive
C=COCC(C)C	inactive
CCCCC(CC)CN (stereo not given)	inactive
COc1ccc(OC(=O)N(CC(=O)O)Cc2ccc(OCCc3nc(-c4ccccc4)oc3C)cc2)cc1	inactive
CC(=O)OCCN(CCOC(C)=O)c1ccc(N=Nc2ccc([N+](=O)[O-])cc2C#N)cc1	35.6 µM (active)
Cc1cc(O)ccc1O	inactive
CC(=O)Oc1ccc([N+](=O)[O-])cc1CCl	inactive
CCCCCCCC/C=C\CCCCCCCCO	inactive
COC(=O)[C@H]1[C@H]2C[C@@H]3c4[nH]c5cc(OC)ccc5c4CCN3C[C@H]2C[C@@H](OC(=O)/C=C/c2ccc(O)c(OC)c2)[C@@H]1OC	inactive
C[C@H]1C[C@H](O)c2ccsc2S1(=O)=O	inactive
O=c1cc(-c2ccccc2)oc2cc(O)cc(O)c12	2.52 µM (active)
Nc1ccc(N=Nc2ccccc2)c(N)c1	2.47 µM (active)
CC1(C)[C@@H](OC(=O)CCC(=O)O)CC[C@]2(C)[C@H]3C(=O)C=C4[C@@H]5C[C@@](C)(C(=O)O)CC[C@]5(C)CC[C@@]4(C)[C@]3(C)CC[C@@H]12	inactive
C/C=C(/C(=C/C)c1ccc(O)cc1)c1ccc(O)cc1	inactive
Clc1cc(Cl)nc(Cl)n1	inactive
O=C(O)c1cccc(-c2noc(-c3ccccc3F)n2)c1	0.0087 µM (active)
N#CCCN(CCO)CCO	inactive
CCCCCCCCC(CCCCCC)C(=O)O (stereo not given)	inactive
CCCCN(CCN(CCCC)C(=O)N1CCOCC1)C(=O)N1CCOCC1	inactive
O=C1NCCN1CCO	inactive

Structure (SMILES)	Potency
Cc1ccc(CO)cc1	inactive
CCOC(=O)OC(C)OC(=O)[C@@H]1N2C(=O)[C@@H](NC(=O)[C@H](N)c3ccccc3)[C@H]2SC1(C)C (stereo not given in full)	inactive
N#CCc1ccc(Cl)cc1Cl	inactive
CN1CCCN=C1COC(=O)C(O)(c1ccccc1)C1CCCCC1 (stereo not given)	inactive
CN1C(=O)c2ccccc2C1=O	inactive
CCCC(C(=O)OCCN(CC)CC)(c1ccccc1)c1ccccc1	inactive
CC(C)=CC(=O)C=C(C)C	inactive
Nc1ncnc2c1ncn2[C@H]1CC[C@@H](CO)O1	inactive
CCC1(CO)COCOC1	inactive
O=C1NC(=O)c2cc([N+](=O)[O-])ccc21	inactive
C1C[C@@H]2[C@H]3CC[C@H](C3)[C@@H]2C1	inactive
COc1ccccc1N1CCN(CC(O)COc2cccc3ccccc23)CC1 (stereo not given)	inactive
O=[N+]([O-])c1cc(C2CCCCC2)c(O)c([N+](=O)[O-])c1	39.8 µM (active)
CN1C(=O)N(c2ccccc2Br)Cc2cnc(Nc3ccc4c(c3)OCC(CO)O4)nc21 (stereo not given)	20 µM (active)
CC(C)(O)c1ccc(CNC(=O)c2cccnc2Oc2ccc3nonc3c2)cc1	inactive
COc1cc(C(=O)NC2CCN(C)CC2)ccc1Nc1ncc2c(n1)N(C1CCCC1)CC(F)(F)C(=O)N2C	inactive
OC(CCN1CCCC1)(c1ccccc1)C1CCCCC1 (stereo not given)	inactive
O=C(CCCN1CC=C(n2c(=O)[nH]c3ccccc32)CC1)c1ccc(F)cc1	inactive
Cc1ccc(Cl)c(Nc2ccccc2C(=O)O)c1Cl	inactive
C=C1c2cccc(O)c2C(O)=C2C(=O)[C@]3(O)C(O)=C(C(N)=O)C(=O)[C@@H](N(C)C)[C@@H]3[C@@H](O)[C@H]12	inactive
